“And” between values parts separate entries of the source, which are not always exact repeats. Equal values may be shown once. The campaign covered roughly 4,800 compounds. About 410 (8.5%) showed an effect of 50% or more. Many of the other results were omitted from the sample, so strong results are more common in it than they were.
System: Plasmodium falciparum
Assay: Confirmatory screen in NF54 pLDH assay, in single point, at 2uM, 72h
Type: functional, Erythrocyte
Conditions: timepoint 72 hour

| SMILES | % Inhibition | % Inhibition (2 µM) |
| --- | --- | --- |
| Cc1ccc(F)cc1S(=O)(=O)N1CC[C@]2(CCN(c3cccnc3)C2)C1 | -20% |  |
| Cc1ccccc1C(=O)NCc1nn(C2CCCC2)c2c1COCC2 | 6% |  |
| Cc1ccc(N2C(=O)C[C@]3(CC3(c3ccccc3)c3ccccc3)C2=O)cc1 | 6% |  |
| COC1(C)CN(c2cnc(C#N)cn2)C1 | 2% |  |
| Cc1ccc(C(=O)N2CC(C)CC(C)C2)cc1NCc1ncc[nH]1 (configuration not stated) | 8% |  |
| O=C(NC1CCCNC1=O)NC1CCCC1c1ccc(Cl)cc1 (configuration not stated) | 10% |  |
| C[C@@]1(C(=O)NCc2ccccc2)Cn2nc(-c3ccccc3)cc2C(=O)N1c1ccc2c(c1)OCCO2 | 36% |  |
| CCCOc1cccc2c(NC3CCN(CCOC)CC3)ccnc12 | 48% |  |
| Cn1n[n+](CCCCC(Cl)(Cl)Cl)c2ccccc21 | 52% |  |
| Cc1cc(C(=O)N2CCC3(CCNCC3)CC2)ccc1F | 7% |  |
| O=C(NC1CCN(Cc2ccco2)CC1)c1ccco1 | -2% |  |
| CCc1ccc(CN2C(=O)c3c(C(=O)OC)ncn3C[C@@]2(C)C(=O)NC2CCCCCC2)cc1 | 14% |  |
| Cc1cccc(CNc2cc([C@H]3C[C@@H](N)C3)nc(N3CCCC3)n2)c1 | 14% |  |
| Cc1noc(Cl)c1CC(=O)N1CCCC(C)(C)CC1 | 20% |  |
| Cc1nc(-c2ccccc2)cc2nn(CC(=O)NC3CCCCC3)c(=O)n12 | -8% |  |
| Cc1cc2c(OC[C@@H](O)CN3CCOCC3)cccc2[nH]1 | -7% |  |
| COc1ccc(-n2nc(C(=O)N3CCOCC3)c(=O)cc2OC)cc1 | 3% |  |
| Cc1cc(C)n(C(=O)Cn2nc(C(F)F)cc2C)n1 | 11% |  |
| CC(C)(C)NC(=O)CNC(=O)c1cccc(F)c1 | -8% |  |
| NC(=O)c1nnn2c1C(=O)N[C@H](c1ccc(Cl)cc1)C2 | -13% |  |
| O=C(Nc1cc(N2CCCS2(=O)=O)ccc1O)c1cccc(Oc2cccc(C(F)(F)F)c2)c1 | 97% |  |
| CCOc1ccc(NC(=O)c2cn3nc(-c4ccc(OCC)cc4)cc3nc2C2CCN(C(=O)OC(C)(C)C)CC2)cc1 | 16% |  |
| CCN(C(=O)[C@H]1CCOC1)c1ccc(C(F)(F)F)cc1 | 5% |  |
| c1ccc(N2CCN(C3CCN(Cc4ccncc4)CC3)CC2)cc1 | -2% |  |
| Cc1cc(N2CC(OCc3ccccc3)C2)nc(Nc2cccc(O)c2)n1 | 96% |  |
| FC(F)Oc1ccc(-c2c[n+](-c3cccc(C(F)(F)F)c3)c3n2CCCCC3)cc1 | 42% |  |

| SMILES | % Inhibition | % Inhibition (2 µM) |
| --- | --- | --- |
| CCOC(=O)c1cnn(C)c1S(=O)(=O)N1CCCCC1 | 2% |  |
| CCNC(=O)NCCOC(=O)Cc1cc(Cl)cc2c1OCC2 | -1% |  |
| C=CCOc1cc(C(=O)N2CCCCC2)cc2occc12 | 11% |  |
| CCCN(CC(=O)O)S(=O)(=O)c1cccc(C)c1Br | -23% |  |
| CC(C)n1nccc1NC(=O)c1c[nH]c2ccc(F)cc2c1=O | -4% |  |
| CCn1c(=O)c(N2CCC(C(=O)N3CCN(c4ccccc4F)CC3)CC2)nc2cccnc21 | -9% |  |
| COc1ccc(CNC(=O)c2sc(Nc3ccc(C)cc3C)nc2C)c(OC)c1 | -2% |  |
| COc1ccnc(CN2CCC[C@H](c3nc(-c4ccccc4)c[nH]3)C2)c1OC | 82% |  |
| COc1ccccc1N(CC(=O)NCCN1CCOCC1)S(=O)(=O)c1ccc(C)cc1 | 7% |  |
| Fc1ccc(-c2cc3c(N4CCCCC4)nccn3n2)cc1 | 12% |  |
| c1ccc(-c2cn(-c3ccccc3)c3ncnc(N4CCCC4)c23)cc1 | 13% |  |
| c1coc(CNc2nc(Nc3cccc4ccccc34)nc3ccccc23)c1 | 50% |  |
| CC(C)Cc1nsc(N2CCOC3CCN(C)CC32)n1 (configuration not stated) | 11% |  |
| COc1ccc(NS(=O)(=O)c2ccc(NC(=O)CN(c3ccc(F)cc3)S(C)(=O)=O)cc2)cc1 | 12% |  |
| CC(=O)c1ccc(N2CCN(C(=O)c3nn[nH]c3Nc3ccc(C)c(C)c3)CC2)cc1 | 8% |  |
| CCOC(=O)C(C)NC(=O)C(C)NC(=O)c1ccc(F)c(C#N)c1 (configuration not stated) | 7% |  |
| COc1ccc(C(=O)Nc2ccc3c(c2)C(=O)Nc2cccnc2O3)cc1OC | 26% |  |
| c1ccc(-c2ccccc2NCn2nnc3ccccc32)cc1 | -9% |  |
| CCc1ccc(/C=C/c2c[nH]c3ccccc23)[n+](CC)c1 | 88% |  |
| CCC(CC)N1CC(C(=O)NC2COc3ccc(C)cc32)CC1=O (configuration not stated) | -21% |  |
| FC(F)(F)C1CN(c2nc(-c3ccccn3)nc3c2CCC3)C1 | 54% |  |
| COc1cccc(NC(=O)Cn2c(=O)n(C)c(=O)c3sc(N4CCCC4)nc32)c1 | 1% |  |
| CC(C)n1ccc(CN2CCC[C@H](c3cc(C(F)(F)F)[nH]n3)C2)n1 | 1% |  |
| Cc1c(-c2ccc(F)cc2)[nH]c2ccc(CNc3nccc(N(C)C)n3)cc12 | 50% |  |
| Cc1noc(C2CCN(CC(=O)Nc3ccccc3C(=O)NCC(C)C)CC2)n1 | 1% |  |
| Cc1nn(C)c(C)c1CCCN[C@@H](C)c1cccc(O)c1 | 4% |  |

| SMILES | % Inhibition | % Inhibition (2 µM) |
| --- | --- | --- |
| COc1ccc2ccccc2c1C(=O)Nc1ccc(N2CCN(C)CC2)c(Cl)c1 | 4% |  |
| Cc1ccc(NC(=O)C2C3NC(=O)N(c4ccccc4)C2(C)Oc2ccc(C)cc23)c(C)c1 (configuration not stated) | -9% |  |
| C[C@](O)(CCc1ccccc1)C(=O)NCCc1ncc[nH]1 | 6% |  |
| Cc1cc(C(=O)Nc2nc(-c3ccc4c(c3)CCC4)n[nH]2)no1 | 7% |  |
| CCC(=O)OCCN1CCN(CCN(C(=O)CC)c2ccc(C3CCCC3)cc2)CC1 | 3% |  |
| CN(C)c1ccc(CNC2CCCCCC2)cc1 | -13% |  |
| CCOc1cccc(NCc2c(N)ncnc2OC)c1 | 13% |  |
| COc1ccccc1NC(=O)CC1CS(=O)(=O)CC1CC(=O)Nc1ccccc1OC (configuration not stated) | 13% |  |
| Cc1nn(C)c(C)c1-c1cc(C(=O)Nc2cc(F)ccc2F)c2c(C)nn(C)c2n1 | 2% |  |
| COc1ccc(Cl)cc1C(=O)N(C1CCOCC1)[C@H]1CCCN(S(C)(=O)=O)C1 | -12% |  |
| CS(=O)(=O)n1cnc2cc(F)c(F)cc21 | -8% |  |
| O=C(/N=C(/c1ccccc1)N1CCCCC1)C(F)(F)C(F)(F)C(F)(F)C(F)(F)C(F)(F)C(F)(F)F |  | 1% and 0% |
| CCN1CCN(c2nc(O)c3c(n2)NC(=O)C[C@H]3c2cccc(F)c2)CC1 | -7% |  |
| CCNc1nc(C)cc(Nc2ccc(NC(=O)c3cc(C)ccc3C)cc2)n1 | 99% |  |
| CCCCC(=O)N1CCc2[nH]nc(C(=O)NCCc3ccc(OC)cc3)c2C1 | 2% |  |
| COc1ccc(C(=O)n2[nH]c(=O)c(CCO)c2C)cc1 | 5% |  |
| O=c1[nH]c(=O)n(S(=O)(=O)c2ccccc2)cc1F | 87% |  |
| Cc1ccc(CNC(=O)[C@@H](C)C2CCOCC2)cc1C | 7% |  |
| O=C1CCC(Nc2ccc(Br)cn2)C(C2CC2)N1 (configuration not stated) | 15% |  |
| Cc1nn(C)c(NC(=O)CCc2c[nH]cn2)c1C | -7% |  |
| Nc1nc(N2CCN(c3ccc(F)c(Cl)c3)CC2)cc([C@H]2C[C@@H](N)C2)n1 | 34% |  |
| O=C(c1ccc2ccccc2c1)N1CCC[C@H]1c1nc2ccccc2s1 | 11% |  |
| Cc1nn(C)cc1C(=O)N1CCN(c2nncc3ccccc23)CC1 | -10% |  |
| COc1ccc2c(c1)OC13CCN(C)CC1C2C(C(=O)c1ccccc1OC)C(=O)N3 (configuration not stated) | 10% |  |
| COCCCNC(=O)C1CCN(c2c(C)n(-c3ccccc3)c(=O)n(CC(C)C)c2=O)CC1 | 5% |  |
| O=C(c1cn[nH]c1-c1ccccc1)N1CCCCCC1 | 1% |  |

| SMILES | % Inhibition | % Inhibition (2 µM) |
| --- | --- | --- |
| CC(CC1OCC(C[N+]2(Cc3ccccc3)CCCCC2)O1)CC(C)(C)C (configuration not stated) | 56% |  |
| Cc1cc(-c2ccccc2)nc2sc(-c3ccccc3)c([O-])[n+]12 | 5% |  |
| CN(C)CCNCc1ccc(Cl)c(Cl)c1 | -14% |  |
| CN(Cc1ccc(-c2ccccc2)cc1)c1cc([C@H]2C[C@@H](N)C2)nc(N)n1 | 54% |  |
| Cc1csc(NC(=O)NCCc2cc(F)cc3c2OCOC3)n1 | -14% |  |
| O=C(C1CCC1)N1CCC[C@H]1c1nc(C2CCOCC2)no1 | 12% |  |
| NC1CC(NCCc2cccc3cccnc23)c2ccccc21 (configuration not stated) | 36% |  |
| Cc1cc(NC(=O)NC(C)C)c2[nH]c(C(=O)N3CCOCC3)c(-c3ccccc3)c2c1 | 9% |  |
| Cc1ccn(Cc2nc(N)nc(N(C)C)n2)c(=O)c1C#N | 4% |  |
| O=S(=O)(NCc1ccc(C(F)(F)F)nc1N1CCC(C(F)(F)F)CC1)C(F)(F)F | 8% |  |
| Cc1cc(-n2c(C)cc(C(=O)Cn3c(C(F)(F)F)ccc(C(N)=O)c3=O)c2C)no1 | 23% |  |
| CC1CC(Nc2ncnc3cc(Br)ccc23)CCN1C (configuration not stated) | 95% |  |
| CCn1cc([C@H](CC(=O)N2CCN(Cc3ccc4c(c3)OCO4)CC2)c2cccc(OC)c2)c2ccccc21 | 2% |  |
| CO[C@@H](CNc1nc(C)c(S(N)(=O)=O)s1)c1ccc(F)cc1 | -17% |  |
| Cc1ccccc1N1CCN(C(=O)c2ccc3ncccc3c2)CC1 | 9% |  |
| O=C(Cc1ccc(F)cc1)N[C@H](c1ccccc1)C1CC1 | 2% |  |
| O=C(N[C@@H](N1CCCC1)C(Cl)(Cl)Cl)c1ccc(Cl)cc1 | -13% |  |
| Nc1c(-c2nc3ccccc3[nH]2)c2nc3ccccc3nc2n1Cc1ccccc1F | 62% |  |
| Cc1nn2c(-c3ccc(-c4ccccc4)cc3)ccnc2c1Br | 9% |  |
| Cc1c(NC(=O)c2ccc(-c3cccc(F)c3)o2)cccc1-c1nc2ncccc2o1 | -2% |  |
| CN(Cc1nccn1C)C(=O)c1cc2ccccc2[nH]1 | 15% |  |
| CC(C)N(C)S(=O)(=O)Nc1ccc(Br)cc1O | 9% |  |
| COc1cc([C@H]2CC(=O)Nc3c2cnn3C)ccc1OCc1ccccc1 | -8% |  |
| O=C(c1nnn(-c2ccccc2Cl)c1-c1cccnc1)N1CCC(Cc2ccccc2)CC1 | -8% |  |

Reference: ChEMBL document CHEMBL4888484, “Replenishing the malaria drug discovery pipeline: Screening and hit evaluation of the MMV Hit Generation Library 1 (HGL1) against asexual blood stage Plasmodium falciparum ,using a nano luciferase reporter read-out” (2022)
